For eleven compounds, Percent Effect results are on record in ChEMBL document CHEMBL3988442, “University of Dundee, Small-Polar-MMV Screening Library” (2021).

For some of these results: Measured potencies and affinities stand elsewhere.

Common to all, as to set-up: scale not given: direction of the effect not stated beside the values
Experiment [1] deals with Protein translocase subunit SecA (Escherichia coli (strain K12)) (UniProt P10408). Put plainly: Assay to Identify E. coli SecA ATPase Inhibitors. The class given is functional. The following applies: 30 µM.
In experiment [2] the target is T1, Ubiquitin-activating enzyme e1, putative (Leishmania donovani (strain BPK282A1)) (UniProt E9BSI1).
T1 sequence (whole entry): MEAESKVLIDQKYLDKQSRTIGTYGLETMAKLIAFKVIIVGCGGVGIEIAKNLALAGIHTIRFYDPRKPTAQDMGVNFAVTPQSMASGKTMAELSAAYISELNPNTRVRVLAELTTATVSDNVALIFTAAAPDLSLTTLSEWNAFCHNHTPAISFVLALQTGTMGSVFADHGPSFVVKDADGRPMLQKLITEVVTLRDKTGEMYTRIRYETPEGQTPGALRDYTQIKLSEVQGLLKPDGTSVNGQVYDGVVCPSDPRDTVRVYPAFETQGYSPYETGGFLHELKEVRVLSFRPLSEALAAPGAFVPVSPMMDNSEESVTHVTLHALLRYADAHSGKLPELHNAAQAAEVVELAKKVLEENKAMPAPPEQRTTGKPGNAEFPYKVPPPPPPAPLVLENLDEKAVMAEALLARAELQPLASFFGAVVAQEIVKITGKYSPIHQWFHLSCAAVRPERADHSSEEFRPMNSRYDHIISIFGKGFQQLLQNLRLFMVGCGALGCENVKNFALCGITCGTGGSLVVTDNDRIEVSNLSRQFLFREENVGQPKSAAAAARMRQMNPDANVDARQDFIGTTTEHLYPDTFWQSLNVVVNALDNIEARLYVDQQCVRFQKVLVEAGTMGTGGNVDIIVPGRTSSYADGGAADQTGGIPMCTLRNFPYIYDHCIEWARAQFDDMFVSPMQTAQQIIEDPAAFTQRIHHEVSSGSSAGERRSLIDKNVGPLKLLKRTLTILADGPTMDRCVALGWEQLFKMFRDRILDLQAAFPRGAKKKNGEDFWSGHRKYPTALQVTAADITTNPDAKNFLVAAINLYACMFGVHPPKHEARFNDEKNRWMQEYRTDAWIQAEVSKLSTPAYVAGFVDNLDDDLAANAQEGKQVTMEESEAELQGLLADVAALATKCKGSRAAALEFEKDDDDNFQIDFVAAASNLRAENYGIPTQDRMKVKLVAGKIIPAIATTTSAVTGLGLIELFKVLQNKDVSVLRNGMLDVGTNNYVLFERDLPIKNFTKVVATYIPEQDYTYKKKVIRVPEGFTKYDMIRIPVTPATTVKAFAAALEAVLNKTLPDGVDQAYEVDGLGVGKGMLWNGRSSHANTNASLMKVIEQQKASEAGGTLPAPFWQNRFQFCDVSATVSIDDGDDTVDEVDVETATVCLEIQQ
Put plainly: Leishmania donovani Ubiquitin Activating Enzyme (LdE1). The class given is functional. The following applies: 30 µM.

Experiment [3] concerns the target AMP-activated protein kinase, AMPK (Homo sapiens) (UniProt P54646+O43741+P54619+Q9UGJ0+Q9Y478+Q13131+Q9UGI9). Put plainly: AMP-dependent Kinase enzyme assay. An in vitro enzyme assay that detects ADP turnover that is directly proportional to AMPK activity. This uses naive AMPK that is activated during the assay with MK-8722. The class given is functional. The following applies: 30 µM.

Experiment [4] has as its target Sialic acid-binding Ig-like lectin 9 (Homo sapiens) (UniProt Q9Y336). Kind of experiment: Hs-Siglec9 ALPHAscreen SOP 20170721. The following applies: 10 µM.
Another experiment concerns Trypanosoma cruzi. Put plainly: Trypanosoma cruzi phosphomannomutase and mannose-1-phosphate guanylyltransferase assay. The following applies: 10 µM. In kind it is functional.
The target in experiment [5] is T2, Arginase-2, mitochondrial (Homo sapiens) (UniProt P78540).
T2 sequence (whole entry): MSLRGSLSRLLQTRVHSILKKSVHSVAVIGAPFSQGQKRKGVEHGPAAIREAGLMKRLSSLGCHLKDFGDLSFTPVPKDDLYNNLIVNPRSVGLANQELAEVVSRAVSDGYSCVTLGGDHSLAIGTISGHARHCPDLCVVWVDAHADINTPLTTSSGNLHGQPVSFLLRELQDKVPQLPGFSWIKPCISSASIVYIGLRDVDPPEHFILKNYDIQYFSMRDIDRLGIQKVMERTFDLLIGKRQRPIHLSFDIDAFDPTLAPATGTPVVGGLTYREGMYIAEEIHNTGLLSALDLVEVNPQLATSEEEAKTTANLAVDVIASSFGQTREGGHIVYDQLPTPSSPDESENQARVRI
Put plainly: in vitro enzyme assay to detect the production of urea directly proportional to the activity of Arginase II. Note: in the data most compounds retested in dose-response had high values. The following applies: 33.3 µM. The class given is functional.

Experiment [6] addresses T3, Proteasome subunit beta (Trypanosoma cruzi) (UniProt O96673).
T3 sequence (whole entry): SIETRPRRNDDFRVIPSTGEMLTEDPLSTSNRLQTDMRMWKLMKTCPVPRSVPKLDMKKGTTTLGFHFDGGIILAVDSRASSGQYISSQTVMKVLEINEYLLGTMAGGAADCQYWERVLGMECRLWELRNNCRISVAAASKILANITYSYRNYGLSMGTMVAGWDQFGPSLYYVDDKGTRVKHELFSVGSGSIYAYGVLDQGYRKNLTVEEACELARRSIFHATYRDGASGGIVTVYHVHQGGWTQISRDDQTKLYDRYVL
Put plainly: Trypanosoma cruzi proteasome chymotrypsin-like activity (TcProtChymo) assay. Note: in the data most compounds retested in dose-response had high values. The following applies: 9.37 µM. In kind it is functional.

Another experiment is filed under the species Homo sapiens. Kind of experiment: To identify inhibition of the IFN signalling (Jak-Stat) pathway via expression of an eGFP reporter gene under the control of an IFN-stimulated response element (ISRE) containing MxA promoter. The following applies: 30 µM. In kind it is functional. For orientation: Reporter assays use an easily measured gene product as a stand-in for the process of interest.

The target of experiment [7] is T4, Tyrosyl-tRNA synthetase, putative (Trypanosoma cruzi (strain CL Brener)) (UniProt Q4DSP6).
T4 sequence (whole entry): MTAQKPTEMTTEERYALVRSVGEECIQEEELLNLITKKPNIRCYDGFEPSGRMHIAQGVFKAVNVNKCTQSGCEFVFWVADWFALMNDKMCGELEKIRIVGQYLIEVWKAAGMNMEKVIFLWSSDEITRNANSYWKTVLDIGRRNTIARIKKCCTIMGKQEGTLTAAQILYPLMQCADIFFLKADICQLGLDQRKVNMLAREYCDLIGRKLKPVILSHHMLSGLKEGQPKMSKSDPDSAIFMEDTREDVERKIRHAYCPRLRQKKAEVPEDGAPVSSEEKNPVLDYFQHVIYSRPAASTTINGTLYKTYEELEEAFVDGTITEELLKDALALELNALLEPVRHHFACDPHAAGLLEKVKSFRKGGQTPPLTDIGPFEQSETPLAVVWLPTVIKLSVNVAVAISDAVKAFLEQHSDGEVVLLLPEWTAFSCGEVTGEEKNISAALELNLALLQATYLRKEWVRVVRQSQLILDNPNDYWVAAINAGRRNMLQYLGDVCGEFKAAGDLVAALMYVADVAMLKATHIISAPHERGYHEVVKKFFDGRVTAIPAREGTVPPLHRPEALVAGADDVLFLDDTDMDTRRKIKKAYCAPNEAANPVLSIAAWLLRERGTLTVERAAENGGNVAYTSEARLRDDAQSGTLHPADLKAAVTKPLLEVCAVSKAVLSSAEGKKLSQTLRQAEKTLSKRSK
Kind of experiment: Trypanosoma cruzi tyrosyl tRNA synthetase (TcYRS) _High Tyrosine SOP. Note: in the data most compounds retested in dose-response had high values. In kind it is functional. The following applies: 30 µM.

Experiment [8] deals with T4, Tyrosyl-tRNA synthetase, putative (Trypanosoma cruzi (strain CL Brener)). Kind of experiment: Trypanosoma cruzi tyrosyl tRNA synthetase (TcYRS) SOP. The class given is functional. The following applies: 30 µM.
Experiment [9] deals with Chromo domain-containing protein 1 (Saccharomyces cerevisiae (strain ATCC 204508 / S288c) (Baker's yeast)) (UniProt P32657). Put plainly: ScCHD-1 Enzyme Inhibition Assay. Note: in the data most compounds retested in dose-response had high values. The class given is functional. The following applies: 30 µM.
Chromo domain-containing protein 1 (Saccharomyces cerevisiae (strain ATCC 204508 / S288c) (Baker's yeast)), sequence (P32657 whole entry, the tested form may be a part): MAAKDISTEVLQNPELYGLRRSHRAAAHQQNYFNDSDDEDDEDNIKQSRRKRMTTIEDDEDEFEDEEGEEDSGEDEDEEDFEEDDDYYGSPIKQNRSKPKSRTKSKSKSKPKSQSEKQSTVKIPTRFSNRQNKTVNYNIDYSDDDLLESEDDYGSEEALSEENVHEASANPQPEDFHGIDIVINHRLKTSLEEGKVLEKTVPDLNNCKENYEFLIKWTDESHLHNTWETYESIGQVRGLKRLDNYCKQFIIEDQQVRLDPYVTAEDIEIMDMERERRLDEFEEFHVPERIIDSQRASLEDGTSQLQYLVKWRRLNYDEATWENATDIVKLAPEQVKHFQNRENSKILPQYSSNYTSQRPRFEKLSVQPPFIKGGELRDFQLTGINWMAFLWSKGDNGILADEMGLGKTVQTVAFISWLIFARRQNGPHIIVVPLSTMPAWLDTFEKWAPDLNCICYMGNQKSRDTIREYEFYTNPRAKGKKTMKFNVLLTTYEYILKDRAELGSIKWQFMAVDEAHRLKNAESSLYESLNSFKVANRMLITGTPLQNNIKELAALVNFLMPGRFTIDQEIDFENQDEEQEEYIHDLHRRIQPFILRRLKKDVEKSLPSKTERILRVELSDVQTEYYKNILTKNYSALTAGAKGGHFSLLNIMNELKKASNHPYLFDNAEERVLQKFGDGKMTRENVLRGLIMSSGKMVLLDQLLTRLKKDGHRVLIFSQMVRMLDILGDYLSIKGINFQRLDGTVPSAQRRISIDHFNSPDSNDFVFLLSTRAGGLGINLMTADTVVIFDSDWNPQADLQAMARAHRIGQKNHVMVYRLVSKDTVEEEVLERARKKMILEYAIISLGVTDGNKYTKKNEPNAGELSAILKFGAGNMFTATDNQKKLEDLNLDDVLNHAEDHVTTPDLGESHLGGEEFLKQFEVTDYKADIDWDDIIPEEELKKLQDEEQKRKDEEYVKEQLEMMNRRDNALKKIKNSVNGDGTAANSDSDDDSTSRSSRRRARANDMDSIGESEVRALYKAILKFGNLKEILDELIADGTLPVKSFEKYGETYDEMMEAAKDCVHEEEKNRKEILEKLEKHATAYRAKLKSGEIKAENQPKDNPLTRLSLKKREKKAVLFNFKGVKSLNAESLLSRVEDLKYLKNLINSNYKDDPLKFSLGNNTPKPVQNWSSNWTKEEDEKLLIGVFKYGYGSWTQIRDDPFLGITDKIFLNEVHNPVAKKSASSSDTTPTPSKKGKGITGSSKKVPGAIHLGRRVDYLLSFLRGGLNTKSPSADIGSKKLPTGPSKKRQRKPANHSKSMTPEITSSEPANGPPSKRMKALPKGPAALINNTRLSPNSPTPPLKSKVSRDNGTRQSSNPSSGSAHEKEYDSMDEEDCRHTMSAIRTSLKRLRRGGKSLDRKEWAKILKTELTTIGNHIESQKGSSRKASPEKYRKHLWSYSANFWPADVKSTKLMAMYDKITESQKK

Protein translocase subunit SecA (Escherichia coli (strain K12)), sequence (P10408 whole entry): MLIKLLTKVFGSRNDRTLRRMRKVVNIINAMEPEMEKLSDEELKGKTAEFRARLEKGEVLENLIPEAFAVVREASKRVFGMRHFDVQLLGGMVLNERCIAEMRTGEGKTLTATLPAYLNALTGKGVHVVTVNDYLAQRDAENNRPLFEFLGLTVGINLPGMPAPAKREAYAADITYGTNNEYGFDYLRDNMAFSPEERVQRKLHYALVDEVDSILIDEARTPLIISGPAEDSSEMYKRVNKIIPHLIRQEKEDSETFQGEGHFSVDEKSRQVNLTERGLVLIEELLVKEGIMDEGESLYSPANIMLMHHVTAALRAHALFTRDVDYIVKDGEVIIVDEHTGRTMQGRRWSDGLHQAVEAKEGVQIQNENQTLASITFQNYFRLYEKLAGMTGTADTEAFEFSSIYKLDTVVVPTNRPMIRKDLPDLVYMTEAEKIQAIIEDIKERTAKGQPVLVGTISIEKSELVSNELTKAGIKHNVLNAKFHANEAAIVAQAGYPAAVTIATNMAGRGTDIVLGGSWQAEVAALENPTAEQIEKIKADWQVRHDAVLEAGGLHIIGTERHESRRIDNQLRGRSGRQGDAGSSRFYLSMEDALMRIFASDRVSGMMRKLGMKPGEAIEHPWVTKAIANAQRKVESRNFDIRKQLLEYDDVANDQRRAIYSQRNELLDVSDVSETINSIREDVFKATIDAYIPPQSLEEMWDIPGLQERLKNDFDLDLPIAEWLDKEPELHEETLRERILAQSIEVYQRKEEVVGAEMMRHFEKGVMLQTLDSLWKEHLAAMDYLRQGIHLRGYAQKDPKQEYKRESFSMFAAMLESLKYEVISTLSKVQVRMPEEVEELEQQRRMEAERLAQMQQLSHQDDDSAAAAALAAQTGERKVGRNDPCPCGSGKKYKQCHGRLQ
Sialic acid-binding Ig-like lectin 9 (Homo sapiens), sequence (Q9Y336 whole entry): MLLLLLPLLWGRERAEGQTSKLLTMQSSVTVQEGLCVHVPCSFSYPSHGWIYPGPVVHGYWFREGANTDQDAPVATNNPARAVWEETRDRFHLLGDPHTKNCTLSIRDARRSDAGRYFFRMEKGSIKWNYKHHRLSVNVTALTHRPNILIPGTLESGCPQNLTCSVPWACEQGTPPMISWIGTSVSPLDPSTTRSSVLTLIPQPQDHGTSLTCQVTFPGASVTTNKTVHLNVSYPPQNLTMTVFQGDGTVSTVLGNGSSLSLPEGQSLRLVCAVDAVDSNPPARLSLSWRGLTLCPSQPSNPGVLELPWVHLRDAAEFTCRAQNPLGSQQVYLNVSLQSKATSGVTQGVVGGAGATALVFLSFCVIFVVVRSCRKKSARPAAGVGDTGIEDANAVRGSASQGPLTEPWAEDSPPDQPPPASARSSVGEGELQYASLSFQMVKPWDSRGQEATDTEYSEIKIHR

For `Cc1nn(C)c(C)c1C1CCCN1Cc1nc(-c2ccco2)no1` (stereo unspecified), the Percent Effect in experiment [1] is -1.05%; in [2], 10.8%; in [3], -11.3%; in experiment [4], 7.16%; in the experiment on Trypanosoma cruzi, 4.18%; in experiment [5] it was -2.03%. The Percent Effect in experiment [6] was 3.23%; in the experiment listed under Homo sapiens, 26.2%; in experiment [7] it was 10.9%; in experiment [8] it was 23.2%; in [9] it was -7.01%.
Take `Cc1nc(CN2CCCC(N(C)Cc3nnsc3Cl)C2)no1` (stereo unspecified): the Percent Effect is -5.44% in experiment [1]; 5.2% in [2]; 0.941% in experiment [3]; -5.57% in experiment [4]; 6.76% in the experiment on Trypanosoma cruzi; -5.26% in experiment [5]. Moreover, the Percent Effect in experiment [6] is 2.99%; in the experiment filed under Homo sapiens, -2.55%; in experiment [7], 5.71%; in experiment [8] it was 7.06%; in experiment [9], -13.5%.
For `CNc1cc2c(nn1)CCN(C(=O)c1cccc3c1OCO3)C2`, the Percent Effect in experiment [1] was -5.03%; in experiment [2] it was 5.2%; in experiment [3], -9.97%; in experiment [4], 7.76%; in the experiment on Trypanosoma cruzi, 3.75%; in [5], 2.49%. The Percent Effect was -5.07% in experiment [6]; -5.98% in the experiment listed under Homo sapiens; 4.85% in [7]; 7.32% in experiment [8]; -2.55% in [9].
With `CN1CCN(C(=O)[C@@H]2CCO[C@@H]3CCN(c4ncccn4)C[C@@H]32)CC1`, the Percent Effect in [1] was -0.254%; in experiment [2], 13.3%; in experiment [3], 0.0211%; in experiment [4] it was 0.601%; with Trypanosoma cruzi, 2.7%; in [5], -48.9%. Also, the Percent Effect in experiment [6] was 8.21%; in the experiment filed under Homo sapiens, -18.8%; in experiment [7] it was 7.29%; in [8] it was 17.5%; in experiment [9], -7.16%.
For the compound `CN(C)S(=O)(=O)N1CCC(Oc2ccccn2)CC1`, the Percent Effect in experiment [1] was -2.83%; in [2], 2.6%; in [3], 2.73%; in experiment [4] it was -0.581%; in the experiment with Trypanosoma cruzi, -6.41%; in experiment [5], -7.1%. The Percent Effect in experiment [6] is 14.1%; in the experiment listed under Homo sapiens, -7.21%; in experiment [7] it was 6.35%; in experiment [8] it was -1.28%; in experiment [9], -7.73%.
As for `CCc1cccc(OCC(=O)N2CCCC(n3cncn3)C2)c1` (stereo unspecified), the Percent Effect in [1] is -5.42%; in experiment [2], 13.5%; in [3] it was 1.85%; in experiment [4], -1.09%; in the experiment on Trypanosoma cruzi, -5.57%; in experiment [5] it was 2%. Further, the Percent Effect in experiment [6] was 13%; in the experiment listed under Homo sapiens it was 14.3%; in [7] it was 5.42%; in experiment [8] it was 11.1%; in [9] it was -4.63%.
Take `CCOCCn1nc(C)cc1C(=O)N1CCN(C(C)C)C(CC)C1` (stereo unspecified): the Percent Effect was -4.36% in [1]; 2.7% in experiment [2]; -2.68% in experiment [3]; 4.47% in experiment [4]; 6.56% in the experiment with Trypanosoma cruzi; -1.43% in experiment [5]. The Percent Effect was 10.9% in [6]; 10.2% in the experiment listed under Homo sapiens; 3.7% in experiment [7]; 12.2% in [8]; -1.83% in experiment [9].
Consider `O=C(CCC1CCCC1)NCCn1nc(C2CCNC2)c2nccnc21` (stereo unspecified), for which the Percent Effect in experiment [1] was -2.79%; in experiment [2] it was 12.2%; in experiment [3] it was -13.6%; in [4] it was -8.06%; in the experiment with Trypanosoma cruzi it was -6.52%; in experiment [5], -5.34%. The Percent Effect in experiment [6] was 17.6%; in the experiment filed under Homo sapiens, 23.6%; in experiment [7], -3.23%; in experiment [8], -3.9%; in experiment [9], -19.5%.
On to `CCOc1ccc(NC(=O)NCc2csc(NC)n2)cc1C`, for which the Percent Effect in experiment [1] is -1.88%; in experiment [2] it was 10.8%; in [3], -11.1%; in experiment [4], 14.3%; with Trypanosoma cruzi, 1.95%; in experiment [5] it was 0.924%. The Percent Effect was -1.26% in [6]; 19.8% in the experiment listed under Homo sapiens; 12.9% in experiment [7]; 23.2% in experiment [8]; -3.54% in experiment [9].
As to `CC(C)C(=O)N1CCN(C(=O)c2cc(C(C)C)on2)[C@H]2CS(=O)(=O)C[C@H]21`, the Percent Effect in experiment [1] was -2.71%; in experiment [2], 18.1%; in experiment [3], -7.12%; in [4], 11.2%; in the experiment with Trypanosoma cruzi, 3.4%; in [5], 7.06%. In addition, the Percent Effect is 17.5% in [6]; 13.2% in the experiment listed under Homo sapiens; 0% in experiment [7]; 7.69% in experiment [8]; -5.25% in experiment [9].
As for `CC(C)(C)OC(=O)N1CCCc2ccc(NCc3ncc[nH]3)cc21`, the Percent Effect in [1] was -8.07%; in experiment [2] it was 2.6%; in experiment [3] it was 1.02%; in experiment [4], 4.72%; in the experiment with Trypanosoma cruzi, -4.03%; in [5], -11%. Also, the Percent Effect was 4.66% in experiment [6]; 7.74% in the experiment filed under Homo sapiens; 1.07% in [7]; -3.7% in [8]; -0.00165% in [9].
